Bioassay records from PubChem.
This is a sample that favours compounds with a hit; in the whole collection about 2.1% have one here.
ADAM10 inh = ADAM10 inhibition, QFRET primary screen. actives 0.62% (n = 370,000). recombinant ADAM10, EDANS/DABCYL FRET peptide cleavage, 3 h. inhibition, % at 7 µM. AID 720582;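 active = inhibition above a per-campaign cutoff equal to the mean of compounds falling between control-based bounds plus 3 SD, cut at about 20% in these data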;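 also: 0% = DMSO wells while the 100% control is not disclosed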
Rce1 inhib = blocks yeast Ras-converting enzyme; Q03530; yeast membranes, quenched prenylated peptide cleavage fluorescence; calls only; actives 0.27% (n = 290,000);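 active = fall in fluorescence gain of 50% or more versus controls, with final raw signal at or below 3038400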;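 also: plate controls were neutral control wells for no effect and wells lacking membranes for full effect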
PLC-gamma1 inh = PLC-gamma1 (human) inhibition, primary screen; actives 0.84% (n = 370,000); AID 720700; P19174; purified PLC-gamma1, fluorogenic substrate, fluorescence; inhibition, % at 12.2 µM; in the data active = inhibition above about 9.5%
PLC-beta3 inh = blocks human PLC-beta3 enzyme activity; Q01970; Purified PLC-beta3, fluorogenic substrate, fluorescence; inhibition, % at 12.2 µM; actives 0.18% (n = 370,000); AID 720704; in the data active = inhibition above about 11%;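 also: 0% = median of compound wells on plate and 100% = full blocker control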
ADAM17 inh = inhibitors of human ADAM17. P78536. recombinant ADAM17, EDANS/DABCYL FRET peptide cleavage. inhibition, % at 6.95 µM. actives 0.83% (n = 370,000);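 active = inhibition above the mean of compounds lying between control limits plus 3 SD, set per campaign, cut at about 8.5% in these data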;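 also: 0% = DMSO-only wells as the low control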
ADAM10 ctr = counter-screen for ADAM17 exosite inhibitors: inhibitors of human ADAM10; shares compounds with ADAM17 inh; recombinant ADAM10, EDANS/DABCYL FRET peptide cleavage, 3 h; AID 743256; actives 47% (n = 2,900); inhibition, % at 6.95 µM;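 active = mean inhibition over the triplicate runs exceeds the activity threshold set in the earlier primary screen, cut at about 20% in these data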;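 also: 0% = DMSO wells and 100% = marimastat wells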
ADAM17 confirm = confirmation of inhibitors of human ADAM17 | actives 65% (n = 2,900) | inhibition, % at 6.95 µM | shares compounds with ADAM17 inh | AID 743257 | recombinant ADAM17, EDANS/DABCYL QFRET peptide cleavage;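 active = mean inhibition across replicates above the hit cutoff set in the primary screen, cut at about 8.5% in these data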;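 also: 0% = DMSO wells and 100% = marimastat wells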
An asterisk follows results filed as active; i = inactive; . = no result shown.

SMILES | ADAM10 inh | Rce1 inhib | PLC-gamma1 inh | PLC-beta3 inh | ADAM17 inh | ADAM10 ctr | ADAM17 confirm
COCc1cccc(NC(=O)Cc2cccc3ccccc23)c1 | 8 | i | 5 | 10 | 5 | . | .
COc1cc(C(O)c2nc(-c3ccc(F)cc3OC)cs2)ccc1F (stereo unspecified) | 3 | . | -2 | -4 | 12* | 26* | 14*
Cc1cccc(C)c1N=Nc1c(C)cc(O)cc1C | 19 | i | 6 | 0 | 9.9* | 45* | 20*
CN(C)c1nc(NNC(=O)c2ccccc2)nc(N(C)C)n1 | -9 | . | -1 | 0 | -5 | . | .
Cn1cc(Br)c(C(=O)NC2C3CC4CC(C3)CC2C4)n1 (stereo unspecified) | -2 | i | 1 | 0 | -4 | . | .
CC(C)(C)C1N=C(c2ccc3ccccc3c2)OC1=O (stereo unspecified) | -8 | . | -3 | -4 | -4 | . | .
COc1ccccc1NC(=O)Cn1nnc(-c2ccccc2NS(=O)(=O)c2ccccc2)n1 | 15 | i | 1 | 3 | 9.3* | 37* | 22*
Cc1ccccc1C(=O)NNC(=S)NC(=O)c1ccc(Cl)cc1Cl | 6 | i | 0 | -1 | 3 | . | .
CC(=O)c1cccc(NC(=O)c2ccc(N(Cc3ccccc3C)S(C)(=O)=O)cc2)c1 | 11 | i | 6 | 0 | 3 | . | .
CC(=O)Nc1cccc(C(=O)OCC(=O)N2CCC(c3ccccc3)=N2)c1 | 3 | i | 2 | -8 | 1 | . | .
C[C@H]1[C@H](c2ccccc2)Oc2ccc(Cl)cc2S(=O)(=O)N1C[C@@H]1CCCN1C(=O)OC(C)(C)C | -7 | . | -2 | -2 | 0 | . | .
CC1=C(C(=O)Nc2ccccc2)C(c2cccc([N+](=O)[O-])c2)Nc2nc3ccccc3n21 (stereo unspecified) | 11 | i | 7 | 3 | 8.8* | -2 | 1
C=CCC[C@H](Cc1ccc(F)cc1)C(=O)O[C@H](CNC(=O)[C@@H](CC=C)CC(=O)N(CCO)Cc1ccccc1)c1ccccc1 | 14 | . | 0 | 1 | 11* | 45* | 22*
CC(=O)c1ccc(NC(=S)NC(=O)/C=C/c2ccco2)cc1 | -1 | i | -3 | 0 | -1 | . | .
O=C(NN1C(=O)C2C(c3ccccc3)C=CC(c3ccccc3)C2C1=O)c1ccccc1 (stereo unspecified) | 13 | i | 1 | 0 | 6 | . | .
O=C(COC(=O)/C=C/c1ccc(OC(F)F)cc1)Nc1cccc(S(=O)(=O)N2CCCC2)c1 | 10 | i | 1 | -6 | 4 | . | .
CC(C)CN(C(=O)COC(=O)CCC(=O)c1ccc(F)cc1)c1c(N)n(Cc2ccccc2)c(=O)[nH]c1=O | 6 | i | 3 | -5 | 13* | 3 | 4
COc1ccc(C)cc1NC(=O)CSc1nnc(CC(=O)Nc2ccccc2C)n1C | 7 | i | 6 | 2 | 8.7* | 3 | 0
Cc1cccc(Nc2nc(N)c([N+](=O)[O-])c(NCc3ccccc3)n2)c1 | 13 | i | 3 | -3 | 9.2* | 10 | 5
N#CC(=C1Nc2ccccc2N1)S(=O)(=O)c1ccccc1 | 3 | i | 2 | 0 | 4 | . | .
COc1ccc(N2CCN(C(=O)CN(c3cccc(Br)c3)S(C)(=O)=O)CC2)cc1 | 8 | i | 8 | 8 | 14* | 4 | -1
COc1cccc(C(=O)c2c(-c3ccccc3)ncc3cc(OC)c(OC)cc23)c1 | 11 | . | -2 | -12 | 13* | 17 | 19*
CC(C)(C)c1ccc(S(=O)(=O)NC(=O)C2(C)CCN2C(=O)Cc2ccccc2Cl)cc1 (stereo unspecified) | -2 | . | 3 | 0 | -3 | . | .
COc1ccc(C(=O)O)cc1S(=O)(=O)Nc1ccccc1-c1ccccc1 | 12 | . | 2 | -2 | -2 | . | .
Cc1cc(C)c2c(c1)NC(c1cc3c(cc1Br)OCO3)C1CC=CC21 (stereo unspecified) | -1 | i | 1 | 1 | 3 | . | .
CCOC(=O)c1cc(NC(=O)c2ccccc2)c(=O)n2c1oc1ccccc12 | -4 | i | -2 | 0 | 2 | . | .
Cc1cc(C)n(CCc2nc(-c3ccc(C(C)(C)C)cc3)cs2)n1 | 19 | i | 9 | 5 | 12* | 14 | 11*
